According to the supplement of paper PMC10849652:
The full data set covers some 8,800 targets. This sample favours those with a hit. About 0.5% of all pairs of compound and target were hits.

Compound: NC(=O)c1cnc(N[C@@H]2CCCC[C@@H]2N)nc1Nc1cccc(-n2nccn2)c1
Experiment: log2 fold change, soluble protein after heating vs DMSO (PISA); higher = thermal stabilisation; K562 lysate, 10 uM; active = over 0.2 and 3.5 SD of the protein, either way, in both replicates (recomputed)
Method in brief: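 Values give the log-two fold change in thermal stability against solvent controls, from duplicates. Crude K562 extract at 1 mg/mL protein, made by dounce homogenisation in PBS pH 7.4 with 1 mM MgCl2, was treated with 10 μM compound for 30 min. After 3 min heating across 48°C-58°C, aliquots were pooled, adjusted to 0.5% NP-40 at 4°C and centrifuged at 21,000xg for 90 min. The supernatant was measured by TMTpro 16plex LC-MS/MS with channel sums equalised.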

UniProt Q9NZJ5, sequence (Q9NZJ5 whole entry, looked up): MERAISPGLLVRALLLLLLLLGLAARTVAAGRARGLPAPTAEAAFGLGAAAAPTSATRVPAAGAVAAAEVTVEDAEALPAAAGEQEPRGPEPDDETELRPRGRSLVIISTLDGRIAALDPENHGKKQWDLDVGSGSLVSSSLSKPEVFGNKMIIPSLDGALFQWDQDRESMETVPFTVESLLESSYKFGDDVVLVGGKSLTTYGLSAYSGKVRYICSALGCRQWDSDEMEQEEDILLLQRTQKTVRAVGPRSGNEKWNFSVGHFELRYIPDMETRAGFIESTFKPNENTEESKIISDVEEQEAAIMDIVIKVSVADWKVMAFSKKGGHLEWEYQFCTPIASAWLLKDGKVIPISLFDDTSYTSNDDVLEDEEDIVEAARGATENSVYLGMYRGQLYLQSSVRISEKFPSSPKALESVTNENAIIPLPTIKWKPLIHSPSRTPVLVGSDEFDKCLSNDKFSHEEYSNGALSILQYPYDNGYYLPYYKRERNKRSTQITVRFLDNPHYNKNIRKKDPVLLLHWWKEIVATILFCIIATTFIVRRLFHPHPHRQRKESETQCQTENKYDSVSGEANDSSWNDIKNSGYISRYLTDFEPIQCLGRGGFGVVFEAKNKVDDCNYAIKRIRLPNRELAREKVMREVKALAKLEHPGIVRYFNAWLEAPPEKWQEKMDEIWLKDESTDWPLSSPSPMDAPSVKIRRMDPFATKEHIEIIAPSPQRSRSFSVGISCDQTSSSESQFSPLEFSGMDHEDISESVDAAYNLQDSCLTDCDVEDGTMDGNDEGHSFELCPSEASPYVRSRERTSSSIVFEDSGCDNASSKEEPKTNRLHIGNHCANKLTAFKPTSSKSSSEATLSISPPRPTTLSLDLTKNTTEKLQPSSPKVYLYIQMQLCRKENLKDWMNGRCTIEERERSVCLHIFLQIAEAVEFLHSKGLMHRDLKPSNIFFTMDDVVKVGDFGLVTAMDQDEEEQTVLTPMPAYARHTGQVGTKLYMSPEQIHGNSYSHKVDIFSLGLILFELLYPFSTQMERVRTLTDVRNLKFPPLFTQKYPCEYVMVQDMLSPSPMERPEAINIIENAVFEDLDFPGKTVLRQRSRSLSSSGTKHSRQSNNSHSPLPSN
UniProt Q8NCA5, sequence (Q8NCA5 whole entry, looked up): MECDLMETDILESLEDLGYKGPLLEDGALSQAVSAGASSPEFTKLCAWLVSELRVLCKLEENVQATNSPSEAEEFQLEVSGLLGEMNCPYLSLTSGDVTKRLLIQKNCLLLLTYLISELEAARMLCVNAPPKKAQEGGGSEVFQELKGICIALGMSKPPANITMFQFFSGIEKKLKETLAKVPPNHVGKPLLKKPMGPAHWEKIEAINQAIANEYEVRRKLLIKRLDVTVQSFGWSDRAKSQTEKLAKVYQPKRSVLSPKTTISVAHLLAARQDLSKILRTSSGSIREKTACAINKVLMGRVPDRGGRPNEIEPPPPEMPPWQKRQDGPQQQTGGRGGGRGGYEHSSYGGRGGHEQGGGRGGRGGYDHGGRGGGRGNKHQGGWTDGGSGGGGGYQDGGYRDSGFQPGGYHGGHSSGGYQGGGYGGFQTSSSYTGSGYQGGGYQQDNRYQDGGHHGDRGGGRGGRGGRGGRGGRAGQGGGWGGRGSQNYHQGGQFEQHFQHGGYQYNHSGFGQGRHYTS
UniProt Q9UKR5, sequence (Q9UKR5 whole entry, looked up): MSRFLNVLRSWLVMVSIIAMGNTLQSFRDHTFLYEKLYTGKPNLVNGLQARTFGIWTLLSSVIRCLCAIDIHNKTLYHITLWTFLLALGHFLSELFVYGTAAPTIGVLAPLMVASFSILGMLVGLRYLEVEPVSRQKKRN
UniProt P0C2W1, sequence (P0C2W1 whole entry, looked up): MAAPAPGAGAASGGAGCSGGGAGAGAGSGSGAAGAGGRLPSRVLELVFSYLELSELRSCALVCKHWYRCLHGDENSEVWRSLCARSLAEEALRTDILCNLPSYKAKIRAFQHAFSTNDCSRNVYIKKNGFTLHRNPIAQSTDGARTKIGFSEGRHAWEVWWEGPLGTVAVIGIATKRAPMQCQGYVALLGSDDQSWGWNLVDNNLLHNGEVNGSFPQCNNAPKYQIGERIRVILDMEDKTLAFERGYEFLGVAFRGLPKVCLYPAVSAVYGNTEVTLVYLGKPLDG
UniProt Q06547, sequence (Q06547 whole entry, looked up): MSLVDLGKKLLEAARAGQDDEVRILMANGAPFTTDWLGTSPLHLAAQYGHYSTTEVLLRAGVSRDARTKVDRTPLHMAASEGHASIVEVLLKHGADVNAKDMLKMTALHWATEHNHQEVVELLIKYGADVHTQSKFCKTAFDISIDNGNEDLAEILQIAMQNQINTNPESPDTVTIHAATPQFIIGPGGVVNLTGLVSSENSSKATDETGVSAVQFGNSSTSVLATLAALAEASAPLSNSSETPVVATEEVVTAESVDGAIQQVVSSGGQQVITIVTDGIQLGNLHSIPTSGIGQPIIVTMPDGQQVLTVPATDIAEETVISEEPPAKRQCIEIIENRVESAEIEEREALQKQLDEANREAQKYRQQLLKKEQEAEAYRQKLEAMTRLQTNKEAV
UniProt Q9UET6, sequence (Q9UET6 whole entry, looked up): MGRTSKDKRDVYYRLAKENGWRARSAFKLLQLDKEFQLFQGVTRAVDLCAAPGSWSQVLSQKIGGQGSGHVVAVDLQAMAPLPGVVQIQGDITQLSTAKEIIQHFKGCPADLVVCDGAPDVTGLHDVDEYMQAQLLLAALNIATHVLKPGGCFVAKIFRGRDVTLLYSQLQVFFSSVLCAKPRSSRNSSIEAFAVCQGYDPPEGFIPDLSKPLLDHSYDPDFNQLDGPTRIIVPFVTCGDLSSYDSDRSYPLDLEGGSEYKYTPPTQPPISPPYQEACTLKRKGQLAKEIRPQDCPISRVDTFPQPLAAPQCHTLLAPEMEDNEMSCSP
UniProt Q13409, sequence (Q13409 whole entry, looked up): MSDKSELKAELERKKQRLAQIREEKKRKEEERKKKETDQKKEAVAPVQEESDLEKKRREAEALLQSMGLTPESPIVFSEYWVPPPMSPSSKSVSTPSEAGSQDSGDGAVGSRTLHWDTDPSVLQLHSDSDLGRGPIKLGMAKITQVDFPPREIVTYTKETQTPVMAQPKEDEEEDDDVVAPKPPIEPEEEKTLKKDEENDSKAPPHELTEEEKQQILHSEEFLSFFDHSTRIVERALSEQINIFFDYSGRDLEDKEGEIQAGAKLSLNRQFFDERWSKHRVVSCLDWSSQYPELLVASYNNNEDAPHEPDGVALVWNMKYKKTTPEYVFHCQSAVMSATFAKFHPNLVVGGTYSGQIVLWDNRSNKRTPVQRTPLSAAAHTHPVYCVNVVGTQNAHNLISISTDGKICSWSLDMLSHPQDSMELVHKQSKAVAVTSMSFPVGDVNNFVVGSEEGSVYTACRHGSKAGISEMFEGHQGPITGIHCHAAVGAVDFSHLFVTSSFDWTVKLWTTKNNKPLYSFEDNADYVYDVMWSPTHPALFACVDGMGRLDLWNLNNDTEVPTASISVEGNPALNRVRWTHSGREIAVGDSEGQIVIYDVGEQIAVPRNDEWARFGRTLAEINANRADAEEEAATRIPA
UniProt Q96PZ2, sequence (Q96PZ2 whole entry, looked up): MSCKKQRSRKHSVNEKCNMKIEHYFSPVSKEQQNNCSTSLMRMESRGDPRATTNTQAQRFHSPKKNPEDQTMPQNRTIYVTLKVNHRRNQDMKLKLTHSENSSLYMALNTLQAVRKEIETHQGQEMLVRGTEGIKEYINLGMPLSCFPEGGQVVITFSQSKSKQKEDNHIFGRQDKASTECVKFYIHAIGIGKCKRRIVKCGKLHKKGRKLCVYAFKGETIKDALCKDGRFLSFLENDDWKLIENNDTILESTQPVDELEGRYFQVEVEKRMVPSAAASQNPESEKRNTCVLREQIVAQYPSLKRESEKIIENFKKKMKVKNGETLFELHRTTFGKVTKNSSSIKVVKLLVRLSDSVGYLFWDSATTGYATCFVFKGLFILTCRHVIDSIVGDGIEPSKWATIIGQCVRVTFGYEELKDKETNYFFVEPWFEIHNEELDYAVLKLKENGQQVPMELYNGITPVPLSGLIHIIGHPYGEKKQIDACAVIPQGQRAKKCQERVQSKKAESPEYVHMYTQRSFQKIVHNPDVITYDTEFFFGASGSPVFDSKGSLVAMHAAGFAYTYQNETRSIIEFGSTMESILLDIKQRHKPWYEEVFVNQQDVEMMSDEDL
UniProt Q9NRW4, sequence (Q9NRW4 whole entry, looked up): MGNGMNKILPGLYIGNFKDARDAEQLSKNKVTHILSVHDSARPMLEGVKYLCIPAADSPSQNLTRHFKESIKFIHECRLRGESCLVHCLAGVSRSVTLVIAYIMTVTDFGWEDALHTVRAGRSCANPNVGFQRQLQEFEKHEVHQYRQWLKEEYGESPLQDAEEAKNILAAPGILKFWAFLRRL
UniProt P06241, sequence (P06241 whole entry, looked up): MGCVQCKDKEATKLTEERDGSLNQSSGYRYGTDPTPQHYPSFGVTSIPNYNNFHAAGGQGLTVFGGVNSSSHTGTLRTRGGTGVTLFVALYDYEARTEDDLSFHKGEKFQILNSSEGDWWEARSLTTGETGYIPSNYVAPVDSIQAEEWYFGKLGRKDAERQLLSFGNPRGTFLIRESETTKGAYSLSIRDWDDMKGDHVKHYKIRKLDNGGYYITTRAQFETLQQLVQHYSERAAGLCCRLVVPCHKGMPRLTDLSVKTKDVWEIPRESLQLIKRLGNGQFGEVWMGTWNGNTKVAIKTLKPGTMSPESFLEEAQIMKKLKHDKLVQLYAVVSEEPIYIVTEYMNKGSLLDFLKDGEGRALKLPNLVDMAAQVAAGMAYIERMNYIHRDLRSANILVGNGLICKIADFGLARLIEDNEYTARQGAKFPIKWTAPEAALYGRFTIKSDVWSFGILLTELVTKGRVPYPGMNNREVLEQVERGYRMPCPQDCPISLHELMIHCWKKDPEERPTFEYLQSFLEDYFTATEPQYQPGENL
UniProt P28676, sequence (P28676 whole entry, looked up): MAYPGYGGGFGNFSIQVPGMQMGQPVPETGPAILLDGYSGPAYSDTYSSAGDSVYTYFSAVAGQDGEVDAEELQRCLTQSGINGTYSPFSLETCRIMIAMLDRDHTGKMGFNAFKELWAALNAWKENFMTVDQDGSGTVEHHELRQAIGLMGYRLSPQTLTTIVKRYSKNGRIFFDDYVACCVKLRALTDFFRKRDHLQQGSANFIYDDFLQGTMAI

log2 fold change, inactive:
FTSJ1 isoform 2 (UniProt Q9UET6) -0.019
GCA (UniProt P28676) -0.118
FOXL2 (UniProt P58012) -0.15
GAA (UniProt P10253) -0.014
DYNC1I2 isoform 2 (UniProt Q13409) -0.008
ERG28 (UniProt Q9UKR5) -0.015
FLT4 (UniProt P35916) 0.162
GABPB1 isoform 3 (UniProt Q06547) -0.037
FAT1 (UniProt Q14517) -0.017
GAPVD1 (UniProt Q14C86) -0.023
GART (UniProt C9JZG2) 0.139
EPB41 isoform 4 (UniProt P11171) 0.089
FYN (UniProt P06241) -0.025
EIF2AK3 (UniProt Q9NZJ5) 0.104
FAM98A (UniProt Q8NCA5) -0.028
GDE1 (UniProt Q9NZC3) -0.02
DUSP22 isoform 2 (UniProt Q9NRW4) 0.036
EPN2 (UniProt I3L356) 0.021
EIF3I (UniProt Q5TFK1) 0.387
FAT2 (UniProt Q9NYQ8) 0.025
FAM111A (UniProt Q96PZ2) 0.035
FBXO45 (UniProt P0C2W1) 0.147
EIF2B5, A0A3B3ITK8 -0.054
EPB41, A0A2R8Y783 -0.108
